# Experimental data published in the supplement of paper PMC10849652.
# Of roughly 7,900 targets only a part is listed; those with a hit were picked by preference. About 0.6% of all pairs of compound and target were hits. A number with no mark means an inactive call.
# Experiments:
# Test in all cases: log2 fold change, soluble protein after heating vs DMSO (PISA); higher = thermal stabilisation; K562 cells, 10 uM, 30 min; active = over 0.2 and 3.5 SD of the protein, either way, in both replicates (recomputed)
# bafetinib = compound: Cc1ccc(NC(=O)c2ccc(CN3CC[C@H](N(C)C)C3)c(C(F)(F)F)c2)cc1Nc1nccc(-c2cncnc2)n1 [bafetinib]
# Procedure, shortened: (§1)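 Soluble protein was quantified by TMTpro 16plex LC-MS/MS after channel sums were equalised. It was obtained as the supernatant after 21,000xg for 90 min from pooled aliquots of K562 cells (2×10^6 cells/mL, 10 μM compound, 30 min) heated for 3 min across 48°C-58°C and extracted in PBS with 0.5% NP-40 at 4°C. Thermal stability values are relative to control samples and come from duplicates. They are given as log2 fold changes.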
# [1] = compound: Cc1cccc(CC(=O)N2CCc3c2ccc(-c2cn(C)c4ncnc(N)c24)c3F)n1
# Procedure, shortened: as §1
# nilotinib = compound: Cc1cn(-c2cc(NC(=O)c3ccc(C)c(Nc4nccc(-c5cccnc5)n4)c3)cc(C(F)(F)F)c2)cn1 [nilotinib]
# Procedure, shortened: as §1
# [2] = compound: Cc1nc(Nc2n[nH]c3c2CN(C(=O)N[C@H](CN(C)C)c2ccccc2)C3(C)C)c2sccc2n1
# Procedure, shortened: as §1
# dasatinib = compound: Cc1nc(Nc2ncc(C(=O)Nc3c(C)cccc3Cl)s2)cc(N2CCN(CCO)CC2)n1 [dasatinib]
# Procedure, shortened: as §1
# [3] = compound: Cc1ncc(-c2ccnc(Nc3ccc(S(C)(=O)=O)cc3)n2)n1C(C)C
# Procedure, shortened: as §1
# [4] = compound: Cn1cc(-c2ccc3c(c2)CCN3C(=O)Cc2cccc(C(F)(F)F)c2)c2c(N)ncnc21
# Procedure, shortened: as §1
# [5] = compound: Cn1cc(-c2ccc3nnc(C(F)(F)c4ccc5ncccc5c4)n3n2)cn1
# Procedure, shortened: as §1
# tipifarnib = compound: Cn1cncc1[C@@](N)(c1ccc(Cl)cc1)c1ccc2c(c1)c(-c1cccc(Cl)c1)cc(=O)n2C [tipifarnib]
# Procedure, shortened: as §1
# mubritinib = compound: FC(F)(F)c1ccc(/C=C/c2nc(COc3ccc(CCCCn4ccnn4)cc3)co2)cc1 [mubritinib]
# Procedure, shortened: as §1
# [6] = compound: NC(=O)Nc1cc(-c2cccc(F)c2)sc1C(=O)N[C@H]1CCCNC1
# Procedure, shortened: as §1
# [7] = compound: NC(=O)c1cnc(N[C@@H]2CCCC[C@@H]2N)nc1Nc1cccc(-n2nccn2)c1
# Procedure, shortened: as §1
# [8] = compound: NC1(c2ccc(-c3nc4ccn5c(=O)[nH]nc5c4cc3-c3ccccc3)cc2)CCC1
# Procedure, shortened: as §1
# [9] = compound: NCC(=O)Nc1ccc(-n2nc(C(F)(F)F)cc2-c2ccc3c(ccc4ccccc43)c2)cc1
# Procedure, shortened: as §1
# entinostat = compound: Nc1ccccc1NC(=O)c1ccc(CNC(=O)OCc2cccnc2)cc1 [entinostat]
# Procedure, shortened: as §1
# vorinostat = compound: O=C(CCCCCCC(=O)Nc1ccccc1)NO [vorinostat]
# Procedure, shortened: as §1
# citarinostat = compound: O=C(CCCCCCNC(=O)c1cnc(N(c2ccccc2)c2ccccc2Cl)nc1)NO [citarinostat]
# Procedure, shortened: as §1
# silmitasertib = compound: O=C(O)c1ccc2c(c1)nc(Nc1cccc(Cl)c1)c1ccncc12 [silmitasertib]
# Procedure, shortened: as §1
# [10] = compound: O=C1NC(=O)C(c2cnc3ccccn23)=C1c1cn2c3c(cc(F)cc13)CN(C(=O)N1CCCCC1)CC2
# Procedure, shortened: as §1
# [11] = compound: c1cc(OCCN2CCCCC2)cc(-c2n[nH]c3ccc(-c4nnc[nH]4)cc23)c1
# Procedure, shortened: as §1
# UniProt Q5QP82, sequence (Q5QP82 whole entry, looked up): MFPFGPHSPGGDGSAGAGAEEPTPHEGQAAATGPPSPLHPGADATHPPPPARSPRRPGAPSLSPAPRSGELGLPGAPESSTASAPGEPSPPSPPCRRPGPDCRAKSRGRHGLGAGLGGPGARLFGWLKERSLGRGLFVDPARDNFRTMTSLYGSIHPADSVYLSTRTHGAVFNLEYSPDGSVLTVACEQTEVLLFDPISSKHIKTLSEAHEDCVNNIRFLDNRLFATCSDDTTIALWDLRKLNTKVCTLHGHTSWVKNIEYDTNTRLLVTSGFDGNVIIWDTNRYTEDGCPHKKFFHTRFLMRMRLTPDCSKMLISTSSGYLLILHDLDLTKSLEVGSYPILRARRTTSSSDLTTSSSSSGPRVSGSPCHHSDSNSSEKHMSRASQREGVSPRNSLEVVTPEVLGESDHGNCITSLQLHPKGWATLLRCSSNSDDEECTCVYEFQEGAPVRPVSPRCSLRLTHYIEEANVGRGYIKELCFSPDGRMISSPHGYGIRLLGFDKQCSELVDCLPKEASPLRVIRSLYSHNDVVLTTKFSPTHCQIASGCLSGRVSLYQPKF
# UniProt O60888, sequence (O60888 whole entry, looked up): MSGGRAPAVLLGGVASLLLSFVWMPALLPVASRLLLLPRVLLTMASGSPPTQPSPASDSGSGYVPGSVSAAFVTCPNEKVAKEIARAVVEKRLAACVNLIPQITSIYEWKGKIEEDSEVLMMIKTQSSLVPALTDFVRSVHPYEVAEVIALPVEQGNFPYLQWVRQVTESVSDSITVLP
# UniProt Q8IYI6, sequence (Q8IYI6 whole entry, looked up): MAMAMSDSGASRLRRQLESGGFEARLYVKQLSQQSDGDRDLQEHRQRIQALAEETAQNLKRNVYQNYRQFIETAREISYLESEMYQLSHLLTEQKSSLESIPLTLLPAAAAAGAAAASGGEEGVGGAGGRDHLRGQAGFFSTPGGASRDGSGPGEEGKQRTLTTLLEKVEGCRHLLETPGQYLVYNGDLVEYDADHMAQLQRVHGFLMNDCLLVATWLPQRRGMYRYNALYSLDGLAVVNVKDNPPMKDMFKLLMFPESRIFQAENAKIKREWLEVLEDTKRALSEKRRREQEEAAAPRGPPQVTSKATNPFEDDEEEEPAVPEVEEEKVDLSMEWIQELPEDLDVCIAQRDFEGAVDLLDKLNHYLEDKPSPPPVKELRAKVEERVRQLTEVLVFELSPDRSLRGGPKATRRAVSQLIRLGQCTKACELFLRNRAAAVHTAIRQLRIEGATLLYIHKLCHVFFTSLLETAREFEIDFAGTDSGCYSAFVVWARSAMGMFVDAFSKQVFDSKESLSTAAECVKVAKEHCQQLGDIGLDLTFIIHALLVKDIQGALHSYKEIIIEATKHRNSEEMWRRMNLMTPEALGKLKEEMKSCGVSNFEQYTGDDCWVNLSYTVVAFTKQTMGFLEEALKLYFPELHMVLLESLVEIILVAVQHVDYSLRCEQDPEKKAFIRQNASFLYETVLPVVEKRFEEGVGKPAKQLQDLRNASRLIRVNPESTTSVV
# UniProt P25685, sequence (P25685 whole entry, looked up): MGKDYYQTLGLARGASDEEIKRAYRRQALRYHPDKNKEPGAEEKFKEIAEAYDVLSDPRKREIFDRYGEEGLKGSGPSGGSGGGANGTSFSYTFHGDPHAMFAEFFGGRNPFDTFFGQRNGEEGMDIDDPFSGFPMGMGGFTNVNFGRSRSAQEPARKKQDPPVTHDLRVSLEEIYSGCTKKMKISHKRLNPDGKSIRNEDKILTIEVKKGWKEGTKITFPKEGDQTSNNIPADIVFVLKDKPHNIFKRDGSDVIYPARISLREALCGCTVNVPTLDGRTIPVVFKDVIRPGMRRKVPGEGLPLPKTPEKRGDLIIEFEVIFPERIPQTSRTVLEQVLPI
# UniProt Q9NV70, sequence (Q9NV70 whole entry, looked up): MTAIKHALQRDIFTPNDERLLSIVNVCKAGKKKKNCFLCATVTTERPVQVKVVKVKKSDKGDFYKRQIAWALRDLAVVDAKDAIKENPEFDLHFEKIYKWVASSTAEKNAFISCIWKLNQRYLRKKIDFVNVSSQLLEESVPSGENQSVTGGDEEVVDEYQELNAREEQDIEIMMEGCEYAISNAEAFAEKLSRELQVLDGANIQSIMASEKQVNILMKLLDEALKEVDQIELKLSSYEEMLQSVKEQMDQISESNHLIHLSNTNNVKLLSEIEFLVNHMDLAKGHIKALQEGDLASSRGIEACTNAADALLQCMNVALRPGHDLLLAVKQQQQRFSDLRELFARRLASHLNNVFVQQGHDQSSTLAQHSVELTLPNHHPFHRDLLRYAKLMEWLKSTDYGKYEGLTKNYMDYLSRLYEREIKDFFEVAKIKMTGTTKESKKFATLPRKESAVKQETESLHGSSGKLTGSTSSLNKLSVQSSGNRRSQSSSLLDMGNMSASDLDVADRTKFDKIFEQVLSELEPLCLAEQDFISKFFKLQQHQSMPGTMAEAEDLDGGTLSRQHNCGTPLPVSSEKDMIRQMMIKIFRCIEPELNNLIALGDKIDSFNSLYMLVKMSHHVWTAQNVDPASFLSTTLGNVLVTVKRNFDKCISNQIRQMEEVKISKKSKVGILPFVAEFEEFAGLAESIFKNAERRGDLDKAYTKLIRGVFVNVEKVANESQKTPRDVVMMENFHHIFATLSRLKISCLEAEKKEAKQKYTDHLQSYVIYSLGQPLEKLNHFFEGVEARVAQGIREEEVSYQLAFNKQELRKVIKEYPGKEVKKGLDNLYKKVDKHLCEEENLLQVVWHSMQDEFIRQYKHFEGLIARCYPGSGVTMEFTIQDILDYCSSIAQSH
# UniProt Q15392, sequence (Q15392 whole entry, looked up): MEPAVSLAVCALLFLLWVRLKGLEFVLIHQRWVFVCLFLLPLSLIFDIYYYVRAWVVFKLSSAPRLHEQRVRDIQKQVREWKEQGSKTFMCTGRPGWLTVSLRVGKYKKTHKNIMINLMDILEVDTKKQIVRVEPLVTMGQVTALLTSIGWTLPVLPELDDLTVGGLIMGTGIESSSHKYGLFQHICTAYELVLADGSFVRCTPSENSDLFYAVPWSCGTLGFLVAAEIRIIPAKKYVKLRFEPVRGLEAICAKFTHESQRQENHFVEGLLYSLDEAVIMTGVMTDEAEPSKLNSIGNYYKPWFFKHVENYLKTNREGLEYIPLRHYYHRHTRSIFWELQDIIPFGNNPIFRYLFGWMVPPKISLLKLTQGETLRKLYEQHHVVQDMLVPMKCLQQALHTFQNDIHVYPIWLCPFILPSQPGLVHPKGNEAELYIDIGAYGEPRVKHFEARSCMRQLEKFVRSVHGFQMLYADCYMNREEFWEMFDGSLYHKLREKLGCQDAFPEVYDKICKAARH
# UniProt P00374, sequence (P00374 whole entry, looked up): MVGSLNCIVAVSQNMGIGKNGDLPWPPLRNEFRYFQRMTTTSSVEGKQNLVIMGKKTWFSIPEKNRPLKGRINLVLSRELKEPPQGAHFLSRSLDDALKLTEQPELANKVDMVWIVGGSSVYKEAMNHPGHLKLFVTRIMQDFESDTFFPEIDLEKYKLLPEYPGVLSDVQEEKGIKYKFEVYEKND
# UniProt Q96DA6, sequence (Q96DA6 whole entry, looked up): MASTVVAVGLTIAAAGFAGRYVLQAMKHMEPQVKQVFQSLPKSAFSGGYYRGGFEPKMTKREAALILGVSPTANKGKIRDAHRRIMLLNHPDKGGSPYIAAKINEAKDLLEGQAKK
# UniProt Q8TAG9, sequence (Q8TAG9 whole entry, looked up): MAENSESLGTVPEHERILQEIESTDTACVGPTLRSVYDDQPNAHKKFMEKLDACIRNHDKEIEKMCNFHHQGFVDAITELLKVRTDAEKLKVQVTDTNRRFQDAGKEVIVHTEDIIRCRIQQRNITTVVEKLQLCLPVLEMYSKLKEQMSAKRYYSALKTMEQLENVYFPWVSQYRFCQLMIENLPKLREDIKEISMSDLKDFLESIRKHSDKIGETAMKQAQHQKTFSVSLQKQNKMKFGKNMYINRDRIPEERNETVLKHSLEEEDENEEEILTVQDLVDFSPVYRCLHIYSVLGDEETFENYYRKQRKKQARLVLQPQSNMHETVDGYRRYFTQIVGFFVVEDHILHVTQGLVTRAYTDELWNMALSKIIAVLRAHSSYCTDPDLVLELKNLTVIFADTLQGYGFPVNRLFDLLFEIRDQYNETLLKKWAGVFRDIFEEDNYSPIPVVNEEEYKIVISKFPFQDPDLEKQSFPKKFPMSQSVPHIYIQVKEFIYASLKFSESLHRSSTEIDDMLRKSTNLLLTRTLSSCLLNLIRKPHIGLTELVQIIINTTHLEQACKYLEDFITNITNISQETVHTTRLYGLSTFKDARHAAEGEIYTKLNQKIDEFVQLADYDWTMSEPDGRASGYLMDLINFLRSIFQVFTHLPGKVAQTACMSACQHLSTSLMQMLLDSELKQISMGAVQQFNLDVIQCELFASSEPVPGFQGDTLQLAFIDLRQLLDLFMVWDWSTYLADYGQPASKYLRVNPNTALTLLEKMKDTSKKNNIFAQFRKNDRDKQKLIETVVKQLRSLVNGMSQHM
# UniProt O94905, sequence (O94905 whole entry, looked up): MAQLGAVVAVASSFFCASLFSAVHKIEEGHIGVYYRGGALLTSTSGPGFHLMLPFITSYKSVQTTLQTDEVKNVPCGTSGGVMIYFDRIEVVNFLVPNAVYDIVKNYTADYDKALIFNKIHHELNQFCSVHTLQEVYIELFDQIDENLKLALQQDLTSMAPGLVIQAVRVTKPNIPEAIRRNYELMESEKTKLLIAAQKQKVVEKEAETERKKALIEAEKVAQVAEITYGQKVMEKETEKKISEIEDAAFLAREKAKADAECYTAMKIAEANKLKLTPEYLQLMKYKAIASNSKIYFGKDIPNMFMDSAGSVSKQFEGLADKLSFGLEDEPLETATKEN
# UniProt P23919, sequence (P23919 whole entry, looked up): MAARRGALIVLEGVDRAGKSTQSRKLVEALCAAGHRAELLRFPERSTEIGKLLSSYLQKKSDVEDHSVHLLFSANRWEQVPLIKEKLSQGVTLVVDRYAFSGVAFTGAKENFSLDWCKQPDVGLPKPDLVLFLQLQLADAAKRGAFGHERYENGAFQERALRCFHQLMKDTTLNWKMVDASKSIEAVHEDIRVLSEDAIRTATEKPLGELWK
Target,log2 fold change (bafetinib),log2 fold change [1],log2 fold change (nilotinib),log2 fold change [2],log2 fold change (dasatinib),log2 fold change [3],log2 fold change [4],log2 fold change [5],log2 fold change (tipifarnib),log2 fold change (mubritinib),log2 fold change [6],log2 fold change [7],log2 fold change [8],log2 fold change [9],log2 fold change (entinostat),log2 fold change (vorinostat),log2 fold change (citarinostat),log2 fold change (silmitasertib),log2 fold change [10],log2 fold change [11]
DHCR24 (UniProt Q15392),1.39 (active),-0.001,-0.03,0.025,0.127,0.577,0.292,0.043,-0.006,0.47,-0.022,-0.037,0.048,-0.024,-0.082,-0.012,0,-0.018,0.041,1.08 (active)
CTU1 (UniProt Q7Z7A3),-0.024,0.067,-0.062,-0.03,-0.145,-0.03,0.035,0.02,-0.043,0.067,0.038,-0.015,-0.199,-0.142,0.023,0.075,0.049,0.021,0,0.008
DHFR (UniProt P00374),0.191,0.026,0.185,-0.022,-0.187,0.076,0,0.182,0.177,-0.225,0.095,0.209,0.849 (active),-0.139,-0.02,0.082,0.042,0.57 (active),0.072,-0.048
EXOC1 (UniProt Q9NV70),0.061,0.025,-0.034,-0.069,-0.126,-0.051,-0.008,0.026,-0.098,0.032,0.043,-0.162,-0.228,-0.065,0.062,0.082,0.014,0.127,0.069,-0.165
EXOC8 (UniProt Q8IYI6),-0.081,0.071,-0.054,-0.137,-0.1,-0.012,-0.015,0.028,-0.038,0.039,0.044,-0.044,-0.373 (active),-0.039,0.108,0.051,0.084,0.035,0.045,-0.062
DTYMK (UniProt P23919),0.044,0.007,0.042,0.041,-0.151,-0.029,0.045,0.002,-0.019,0.078,0.005,-0.011,-0.169,-0.014,-0.035,0.043,0.047,-0.04,-0.058,-0.071
DNAJC19 (UniProt Q96DA6),-0.123,0.003,0.025,0.002,-0.003,-0.005,0.012,0.022,0.012,0.001,-0.014,0.004,-0.017,-0.006,0.004,-0.03,0.024,-0.018,0.01,-0.015
CUTA isoform 2 (UniProt O60888),-0.148,0.1,0.016,0.016,0,-0.01,0.07,0.09,0.123,0.028,-0.022,0.153,0.013,0.063,0.019,-0.005,0.113,-0.031,-0.132,-0.046
DHRS1 (UniProt Q96LJ7),0.352,0.316,0.638,-0.076,0.02,-0.14,1.1 (active),-0.106,0.717,0.178,-0.118,-0.047,0.184,0.095,-0.082,-0.098,-0.237,0,0.834 (active),0.291
DCAF10 (UniProt Q5QP82),-0.002,-0.069,-0.052,0.041,0.026,-0.047,0.012,0.007,-0.054,-0.002,-0.018,-0.02,0.026,0.033,-0.021,-0.015,0.08,0.122,-0.028,0.357 (active)
DNAJB1 (UniProt P25685),-0.026,0.013,-0.042,-0.058,-0.064,0.026,0.035,0.02,-0.026,0.01,-0.006,-0.041,-0.09,-0.083,0.013,0.034,0.044,0.011,-0.005,-0.04
DHX36 (UniProt Q9H2U1),0.065,0.015,-0.066,0.052,-0.01,0.045,-0.076,-0.059,0.002,-0.128,0,0.025,-0.028,0.056,-0.003,-0.028,0.014,0.009,0.11,-0.283 (active)
DMAC1 (UniProt Q96GE9),-0.138,-0.047,-0.083,0.067,0.118,-0.007,-0.014,0.095,-0.156,0.085,0.136,0.031,0.015,-0.07,-0.004,0.019,-0.003,-0.185,-0.427,0.113
EXOC6 (UniProt Q8TAG9),-0.013,0.036,-0.013,-0.196,-0.22,-0.013,0.042,0.028,-0.076,0.07,-0.052,-0.091,-0.258,-0.078,0.045,0.324 (active),0.023,0.049,0.03,0.007
CYBA (UniProt P13498),-0.24 (active),-0.06,0.01,0.034,-0.077,0.026,0.002,0.004,0,0.006,-0.028,-0.141,-0.044,-0.13,-0.004,0.018,-0.01,0,-0.01,-0.041
ERLIN2 (UniProt O94905),0.039,0.032,-0.107,0.012,-0.023,0.023,-0.104,0,0.024,-0.049,0.04,-0.047,-0.01,-0.062,0.032,0.048,0.011,0.002,0.069,-0.044
